D2 ag-1 – agonists of human D2 dopamine receptor; P14416; HEK293 T-REx D2 cells, calcium flux agonist mode; activation, % at 2 µM; actives 0.53% (n = 340,000); AID 485358;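 active = activation over 3 SD above normal in the single-dose calcium agonist read, cut at about 30% in these data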; note: 0% is about no effect
Target sequence (P14416 whole entry, looked up): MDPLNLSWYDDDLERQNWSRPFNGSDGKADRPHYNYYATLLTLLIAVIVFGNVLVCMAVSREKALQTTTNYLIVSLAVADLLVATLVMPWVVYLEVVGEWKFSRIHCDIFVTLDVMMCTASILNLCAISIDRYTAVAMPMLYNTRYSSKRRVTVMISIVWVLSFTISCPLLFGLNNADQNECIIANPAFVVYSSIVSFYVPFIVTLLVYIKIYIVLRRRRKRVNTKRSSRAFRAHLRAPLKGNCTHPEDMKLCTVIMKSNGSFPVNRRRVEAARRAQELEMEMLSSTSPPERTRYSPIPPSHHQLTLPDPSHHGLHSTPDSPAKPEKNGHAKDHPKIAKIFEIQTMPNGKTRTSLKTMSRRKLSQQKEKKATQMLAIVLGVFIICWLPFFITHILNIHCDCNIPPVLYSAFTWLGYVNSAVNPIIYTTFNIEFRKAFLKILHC
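Tetracycline-induced HEK293 Trex cells with D2 receptor force-coupled to calcium signaling, plated overnight at 30 C and loaded with no-wash calcium dye. Calcium flux read kinetically for 180 s after compound addition; responses flag agonists.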
D2 antag – antagonists of human D2 dopamine receptor; P14416; AID 485344; inhibition, % at 10 µM; HEK293 TREx D2 cells, calcium flux, dopamine EC80; actives 2% (n = 340,000); in the data active = inhibition above about 30%; inactive = below that, where a call was filed; note: 0% is about no effect
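Compounds are added to dye-loaded, induced HEK293 T-REx cells coupled to calcium release via D2; after a 3 min kinetic read an EC80 dopamine stimulus is given and fluorescence is recorded for 3 more min.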
D2 PAM-1 – positive allosteric modulators of human D2 dopamine receptor. DiscoveRx D2 beta-arrestin cells, luminescence, 90 min; 100% = 57 uM dopamine signal. potentiation, % (no concentration beside the values). actives 0.23% (n = 360,000). AID 624464; in the data active = potentiation above about 50%
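PathHunter beta-arrestin assay in DiscoveRx D2 cells. Compounds were added with an EC20 of dopamine (50 nM final) for 90 min at 37 deg C. Luminescence was read 1 h after detection reagent, with 57 uM dopamine as the EC100 control.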
D2 ag-2 – human D2 receptor agonism in beta-arrestin assay; P14416; DiscoveRx PathHunter D2 beta-arrestin, luminescence, 90 min; 100% = 57 uM dopamine signal; activation, % (no concentration beside the values); actives 0.084% (n = 360,000); AID 624465; in the data active = activation above about 40%
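DiscoveRx PathHunter D2 beta-arrestin cells (2,100/well) attached overnight, then compound-stimulated 90 min at 37 C in HBSS/10 mM HEPES/0.1% Tween-20 buffer; beta-galactosidase complementation read by luminescence after 1 h at ambient temperature. Dopamine 57 uM final (EC100) as control.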
D2 PAM-2 – D2 dopamine receptor (human) potentiation; P14416; HEK293 T-REx D2, calcium flux, EC20 dopamine potentiation; potentiation, % at 10 µM; actives 0.34% (n = 340,000);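 active = potentiation over 3 SD above the plate norm, cut at about 30% in these data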; note: 0% is about no effect
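Calcium flux readout, no-wash dye, 1 read/s. Inducible HEK293 Trex D2 line, overnight 30 C. Compound alone 180 s (agonist flags), then EC20 dopamine, another 180 s to score potentiation.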
Active calls of the source: *. Only some compounds are listed: those with a hit (about 2.4% of all), similar ones and a draw of the others.

Screening OC(CN1CCN(Cc2ccc3c(c2)OCO3)CC1)c1c[nH]c2ccccc12 (stereo unspecified) returned D2 ag-1 0, D2 antag -1, D2 PAM-1 -15, D2 ag-2 -1 and D2 PAM-2 -31.
`Brc1ccc(Nc2c3c(nc4nncn24)CCC3)cc1` gave D2 ag-1 -1 and D2 PAM-2 0.
Cc1cc(C(=O)O[C@H]2[C@H](C)NS(=O)(=O)[C@H]3C[C@@H]4C=C[C@]23O4)cc([N+](=O)[O-])c1 was read as D2 ag-1 0, D2 antag -11, D2 PAM-1 -11, D2 ag-2 -3 and D2 PAM-2 1.
For Cn1nccc1C(=O)N1CCc2ccccc21 the results were D2 ag-1 0, D2 antag 36*, D2 PAM-1 -4, D2 ag-2 -5 and D2 PAM-2 1.
CCOc1ccc(CNc2cc(C)nc3nc(-c4cccc(C)c4)nn23)cc1OC was read as D2 ag-1 -2 and D2 PAM-2 -1.
`FC(F)Oc1ccc(/C=N/c2c(-c3ccc(OC(F)F)cc3)nc3n2CCS3)cc1` gave D2 ag-1 0, D2 antag -8, D2 PAM-1 -9, D2 ag-2 0 and D2 PAM-2 35*.
For COCC(C)NC(=O)CSc1nnc(-c2cccc(S(=O)(=O)N3CCCCC3)c2)o1 (stereo unspecified) the results were D2 ag-1 2, D2 antag -12, D2 PAM-1 -2, D2 ag-2 -4 and D2 PAM-2 3.
Screening CCC(=O)Nc1cccc(C(=O)c2ccccc2)c1 returned D2 ag-1 -1, D2 antag -17, D2 PAM-1 4, D2 ag-2 1 and D2 PAM-2 31*.
`COc1ccc(-n2c(=O)c3ccc(C(=O)NCc4ccc(C)cc4)cc3n(Cc3ccc(Cl)cc3)c2=O)cc1` gave D2 ag-1 1 and D2 PAM-2 -3.
Screening Cc1ccccc1CNCc1c(C(=O)O)c(C)n(Cc2ccc(F)cc2Cl)c1C returned D2 ag-1 0 and D2 PAM-2 10.
Cc1cc(OCCN2CCN(S(=O)(=O)c3ccccc3F)CC2)ccc1C(C)C was read as D2 ag-1 1, D2 antag -6, D2 PAM-1 -21, D2 ag-2 -2 and D2 PAM-2 66*.
`O=C(NCC(c1ccco1)N1CCN(c2ccccc2F)CC1)C(=O)NC1CCCCC1` (stereo unspecified) gave D2 ag-1 2, D2 antag 9, D2 PAM-1 -2, D2 ag-2 6 and D2 PAM-2 8.
For O=C(CN1C(=O)CSc2ccc(S(=O)(=O)N3CCOCC3)cc21)NCCCN1CCOCC1 the results were D2 ag-1 0, D2 antag 9, D2 PAM-1 -6, D2 ag-2 0 and D2 PAM-2 6.
NC(N)=NC(N)=Nc1ccc2ccccc2c1 was read as D2 ag-1 0, D2 antag 33*, D2 PAM-1 -9, D2 ag-2 -7 and D2 PAM-2 -11.
N#Cc1ccc(CSc2nc3c(c(=O)[nH]2)CCC3)cc1 was read as D2 ag-1 0 and D2 PAM-2 -9.
Screening O=C(O)C(Cc1ccccc1)N1C(=O)c2ccccc2C1=O (stereo unspecified) returned D2 ag-1 1, D2 antag 14, D2 PAM-1 4, D2 ag-2 -3 and D2 PAM-2 -16.
Screening S=C(NCc1ccc(Cl)cc1)Nc1ccncc1 returned D2 ag-1 0, D2 antag -6, D2 PAM-1 -8, D2 ag-2 1 and D2 PAM-2 -11.
COc1ccc(NS(=O)(=O)c2cc(Br)cc3c2N(C(C)=O)CC3)cc1 was read as D2 ag-1 0, D2 antag 63*, D2 PAM-1 -13, D2 ag-2 -18 and D2 PAM-2 -34.
CCOC(=O)c1c(NC(=O)COC(=O)c2nc(Cl)ccc2Cl)sc(C(=O)N(C)C)c1C was read as D2 ag-1 1, D2 antag -4, D2 PAM-1 -14, D2 ag-2 -2 and D2 PAM-2 4.
O=C(O)CN1C(=O)COc2cc(S(=O)(=O)N3CCCC3)ccc21 was read as D2 ag-1 1, D2 antag 31*, D2 PAM-1 -1, D2 ag-2 -1 and D2 PAM-2 -8.
Screening COc1cccc(CNS(=O)(=O)c2ccc3c(c2)N(C)CCO3)c1 returned D2 ag-1 0, D2 antag 39*, D2 PAM-1 1, D2 ag-2 -1 and D2 PAM-2 21.
`COc1ccc(CN2CCN(Cc3cccc(Oc4ccccc4)c3)CC2)c(OC)c1OC` gave D2 ag-1 -1, D2 antag 34*, D2 PAM-1 -17, D2 ag-2 -2 and D2 PAM-2 -21.
`Cn1c(=O)c2c(nc(NCc3ccco3)n2C/C=C/c2ccccc2)n(C)c1=O` gave D2 ag-1 -1, D2 antag -4, D2 PAM-1 64*, D2 ag-2 12 and D2 PAM-2 10.
`N#Cc1cc2ccccc2nc1SCc1cccnc1` gave D2 ag-1 0, D2 antag 30*, D2 PAM-1 -9, D2 ag-2 4 and D2 PAM-2 -7.
`Cc1[nH]c(=S)[nH]c(=O)c1Cc1ccc(OCC(C)C)cc1` gave D2 ag-1 -1, D2 antag 31*, D2 PAM-1 -3, D2 ag-2 -2 and D2 PAM-2 -5.
Screening Cc1cccc(C(C)C)c1NC(=O)C1CCCN1S(=O)(=O)c1cccc2nsnc12 (stereo unspecified) returned D2 ag-1 0 and D2 PAM-2 -1.
`COCCOC(=O)c1c(C)oc2ccc(OCc3ccccc3)cc12` gave D2 ag-1 0, D2 antag 64*, D2 PAM-1 -5, D2 ag-2 -5 and D2 PAM-2 16.
Screening COc1ccc(NS(=O)(=O)c2coc(C(N)=O)c2)cc1Cl returned D2 ag-1 1, D2 antag 31*, D2 PAM-1 0, D2 ag-2 4 and D2 PAM-2 -2.
For O=C(CCC(=O)c1cccs1)NCC(c1ccc(F)cc1)N1CCOCC1 (stereo unspecified) the results were D2 ag-1 -1, D2 antag 16, D2 PAM-1 -5, D2 ag-2 6 and D2 PAM-2 11.
`O=C(CSc1ncc2c(n1)-c1ccccc1N(Cc1ccc(F)cc1)S2(=O)=O)c1ccc(Br)cc1` gave D2 ag-1 1 and D2 PAM-2 -4.
`CCN(CC)c1ccc2cc(S(=O)(=O)c3ccc(Cl)cc3)c(=O)oc2c1` gave D2 ag-1 68*, D2 antag -76, D2 PAM-1 -1, D2 ag-2 -3 and D2 PAM-2 5.
CCc1ccc(NC(=O)CC2C(=O)N(c3ccc(OC)cc3)C(=O)N2Cc2cccs2)cc1 (stereo unspecified) was read as D2 ag-1 0 and D2 PAM-2 -4.
Screening CCOc1ccc(S(=O)(=O)Nc2cccc(C(=O)N3CCN(c4ccccc4O)CC3)c2)cc1 returned D2 ag-1 5, D2 antag -7, D2 PAM-1 2, D2 ag-2 5 and D2 PAM-2 6.

Screening results as filed in PubChem BioAssay.
